Assay outcomes: PubChem BioAssay, several laboratories
Most compounds without a hit are left out; they make up all but 22% or so of the library.
E-sel TNF inh: blocks E-selectin expression induced by TNF alpha; AID 1246; inhibition, % at 2 µM; 0.71% of 120,000 active; HUVEC TNFa-induced E-selectin immunofluorescence, high content;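 active = inhibition above the batch mean plus 3 SD, and confirmed as a hit on visual image review, cut at about 43% in these data; inconclusive = passes the inhibition cutoff but fails visual image review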;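 also: 0% = TNF-stimulated DMSO wells and 100% = unstimulated control wells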
F-actin modifier: modifiers of cytoskeleton assembly; inhibition, % at 2 µM; HUVEC TNFa F-actin phalloidin imaging, high content; 0.18% of 91,000 active;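 active = inhibition above the batch mean plus 3 SD and confirmed as a hit by visual image inspection, cut at about 30% in these data, passing the limit was not always enough; inconclusive = above the inhibition threshold but rejected on visual inspection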
CYP2C19 act: cytochrome P450 2C19 (human) activation; 96,000 tested, under 10 active; activation factor at 5 µM; P33261; recombinant CYP2C19, luciferin-H EGE luminescence; active compounds read high; 0 = fully inhibited enzyme, 1 = untreated enzyme;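 active = activation factor of at least 2 at 5 µM in the primary screen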;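 also: 0 = wells with 2.5 mM tranylcypromine and 1 = vehicle-only wells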
CYP2C9 act: increases human cytochrome P450 2C9 activity; recombinant CYP2C9, luciferin-H conversion, luminescence; active compounds read high; factor 1 = untreated enzyme, 0 = blocked; AID 1024; P11712; 1.4% of 96,000 active; activation factor at 5 µM;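 active = activation factor of 2 or more for CYP2C9 at a 5 µM dose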;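 also: 0 = sulfaphenazole-blocked wells and 1 = vehicle-only wells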
Target sequence (P11712 whole entry, looked up): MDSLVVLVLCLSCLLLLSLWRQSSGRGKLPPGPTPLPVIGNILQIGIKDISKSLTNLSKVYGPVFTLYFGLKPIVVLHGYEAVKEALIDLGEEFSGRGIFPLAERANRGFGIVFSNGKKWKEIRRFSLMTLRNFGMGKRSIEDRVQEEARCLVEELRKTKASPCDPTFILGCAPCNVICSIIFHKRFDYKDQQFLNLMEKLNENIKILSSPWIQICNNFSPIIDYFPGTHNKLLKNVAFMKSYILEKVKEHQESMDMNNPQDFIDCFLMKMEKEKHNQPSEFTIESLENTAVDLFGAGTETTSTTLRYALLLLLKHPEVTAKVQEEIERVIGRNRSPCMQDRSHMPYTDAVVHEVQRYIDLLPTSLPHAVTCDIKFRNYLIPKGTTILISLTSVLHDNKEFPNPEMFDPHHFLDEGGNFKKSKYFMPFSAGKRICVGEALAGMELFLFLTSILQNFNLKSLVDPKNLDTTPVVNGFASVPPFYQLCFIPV
CYP2C19 inhib: human CYP2C19 inhibition. inhibition, % at 5 µM. 21% of 96,000 active. P33261. CYP2C19 Supersomes, luciferin-H EGE luminescence, 30 min;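 active = CYP2C19 inhibition above a set limit at 5 µM in the primary screen, cut at about 50% in these data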;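 also: plate controls were negative control wells for no effect and 2.5 mM tranylcypromine positive control for full effect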
CYP2C9 inh: inhibitors of human CYP2C9; CYP2C9 Supersomes, luciferin-H conversion, luminescence; inhibition, % at 5 µM; 20% of 96,000 active; AID 777;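 active = blocking of liver enzyme CYP2C9 beyond about 50% at 5 µM, limit read from the data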
* marks the source's active call; other numbers are inactive results; ? = inconclusive; . = no result given.

SMILES	E-sel TNF inh	F-actin modifier	CYP2C19 act	CYP2C9 act	CYP2C19 inhib	CYP2C9 inh
COc1ccc(Cl)cc1C(=O)OCC(=O)NC(=O)c1cccn1C	-29.4	-16.3	0.8	3.3*	21.6	-233.3
CCN(CCCNC(=O)CN(C)S(=O)(=O)c1cccc2nsnc12)c1cccc(C)c1	.	15.9	0.7	0.3	27.1	73.5*
O=C(Nc1ccccc1)N1CCC(C(=O)N2CCN(c3ccccc3F)CC2)CC1	-4.3	.	.	.	.	.
Cc1nc2ccc(S(=O)(=O)N(C)CC(=O)NCc3ccc4c(c3)OCO4)cc2s1	.	-6.4	0.4	0.5	57.2*	53.4*
Cc1nc2ccccc2nc1OCC(=O)NCc1ccc2c(c1)OCO2	22.6	-29.8	0.5	0.9	51.1*	10.9
CCc1cccc(NC(=O)C2CCN(S(=O)(=O)c3c(C)noc3C)CC2)c1	-3.7	.	.	.	.	.
CC(=O)c1cc2c(cc1NC(=O)CCNC(=O)c1ccccc1Cl)OCO2	-8.0	18.0	0.4	0.3	60.2*	73.9*
Cc1cc2nnc(SC(C)C)n2c2ccccc12	1.7	11.4	.	.	.	.
COC(=O)C1CCN(C(=O)c2ccccc2Oc2ccccc2)CC1	16.5	-15.1	0.2	0.4	78.7*	55.2*
COCCCNC(=O)CC(NS(=O)(=O)c1ccc(F)cc1)c1ccc(OC)cc1 (stereo not drawn)	16.2	.	0.9	1.1	10.4	-12.7
COC(=O)C1=C(C)N(c2cc(Cl)cc(Cl)c2)C(=O)C1	51.4	-21.6	0.4	1	62.4*	1.9
O=C(c1ccc(Cl)c(Cl)c1)N1CCOCC1	-15.7	28.3	.	.	.	.
Cc1cccc(-n2nnnc2SCc2csc(-c3ccccc3)n2)c1	-4.5	-6.3	.	.	.	.
COc1ccc(N(CC(=O)Nc2nc3ccc(C)cc3s2)S(=O)(=O)c2c(C)nn(C)c2C)cc1	21.1	-15.8	0.6	0.5	36.8	48.3
Cc1ccc(NC(=O)CCn2nc(C)cc2C)c(C)c1	-37.2	.	0.5	1	52.6*	-2.0
Cn1c(=O)c2c(nc(CN3CCC(C(N)=O)CC3)n2CCCc2ccccc2)n(C)c1=O	21.6	10.4	0.4	0.3	59.3*	70.7*
C=CCn1c(SCCCC)nc(O)cc1=O	7.4	7.5	0.9	1	8.8	1.8
CC1(c2ccc(Cl)cc2)NC(=O)N(CC(=O)NC(=O)NCc2ccco2)C1=O (stereo not drawn)	1.7	4.5	0.3	0.3	66.2*	66.7*
COc1ccc(Br)cc1C(=O)Nc1cccc(C)c1	-0.8	10.4	0.9	0.7	9.9	32.1
O=S(=O)(N/N=C\C=C\c1ccccc1)c1ccc(Cl)cc1	-52.3	19.0	0.6	0	36.5	95.8*
CCOC(=O)C1=C(CSc2nc3ccccc3s2)NC(=O)NC1c1cc(C)ccc1C (stereo not drawn)	-42.9	8.8	0.3	0.2	67.8*	78.0*
CC1CCN(CC(O)COCCC23CC4CC(CC(C4)C2)C3)CC1 (stereo not drawn)	-9.2	-6.8	0.7	1.1	32.2	-7.1
Cc1ccc(S(=O)(=O)N(c2nc(N(C)C)nc(N(C)C)n2)n2cnnc2)cc1	-30.6	.	1.1	0.5	-6.1	53.6*
CS(=O)(=O)c1ccc2nc(NC(=O)C3COc4ccccc4O3)sc2c1 (stereo not drawn)	.	-2.0	1	0.2	-0.8	75.6*
Cc1c(C(=O)NC2CCCCC2)oc2c1C(=O)CC(C)(C)C2	-9.6	-10.7	0.8	0.8	16.0	19.7
SMILES	E-sel TNF inh	F-actin modifier	CYP2C19 act	CYP2C9 act	CYP2C19 inhib	CYP2C9 inh
C#CCOCCOCCOCCNc1nc(N2CCN(C(=O)[C@H]([C@@H](C)CC)n3cc(CCCN=C(N)N)nn3)CC2)nc(N2CCN(C(=O)[C@H](C)n3cc(CCCN=C(N)N)nn3)CC2)n1	-18.3	.	.	.	.	.
Cc1ccc([N+](=O)[O-])cc1NC(=O)CN1CCCCC1	.	-1.2	0.8	1.3	16.3	-30.8
CN/S(=N/S(=O)(=O)c1ccccc1)c1ccc(C)cc1 (stereo not drawn)	-47.7	.	0.2	0.7	76.0*	25.7
CC(=O)OC(C(=O)Nc1ccccc1)C(C)S(=O)(=O)c1ccccc1 (stereo not drawn)	38.1	-7.3	0.3	0.7	65.4*	32.2
O=C(CN1CCC(n2nnc3cc(F)ccc32)CC1)NC1CC1	.	.	0.9	1	9.2	4.7
Cc1cc(C)cc(OCC(=O)N2CCCCCC2)c1	-28.3	4.5	0.5	1.2	53.5*	-15.5
CC(C)CNC(=O)CSc1nnc(CN2CCCCCC2=O)n1-c1ccccn1	.	9.8	1.1	1.1	-5.1	-10.8
CCOC(=O)Cc1csc(NC(=O)CSc2nnc(-c3ccc(F)cc3)o2)n1	25.9	-15.0	0.8	0.4	16.5	56.3*
Cc1ccc(NC2=NC(c3ccccc3)n3c(nc(C)cc3=O)N2)c(C)c1 (stereo not drawn)	10.7	8.5	0.2	0.6	82.6*	36.1
CCSc1nc2sc3c(c2c(=O)n1C1CCCCC1)CCN(C)C3	.	.	0.3	0.6	71.4*	42.8
